Screens (PubChem BioAssay)
Sfp PPTase inh – Sfp phosphopantetheinyl transferase inhibition; Q9F4F7; Biochemical Sfp PPTase activity, qHTS; Potency, µM, without a hit: largest response in the series, negative = inhibition, actives largely listed as inhibitors; actives 3.5% (n = 310,000);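 also: the enzyme is Sfp with the accession as filed and its product quenches rhodamine fluorescence; 0% = enzyme reaction without inhibitor and -100% = no enzyme wells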
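Fluorescence-quenching assay with 15 nM Sfp, 5 uM rhodamine-CoA and 12.5 uM BHQ-2-labelled ybbR peptide in pH 7.6 Hepes/MgCl2 buffer. Enzyme was pre-incubated with compound for 15 min at room temperature. Rate was taken from the 30-min fluorescence change (525/598 nm).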
BAZ2B block – blocks human BAZ2B. AlphaScreen BAZ2B-H3K14Ac peptide displacement. Q9UIF8. actives 4.4% (n = 360,000). Potency, µM (top dose mostly 114 µM), inactives show top-dose activity change, negative = inhibition, most hits filed as inhibitors; also: % is scaled to controls: 0 for no effect and ±100 for the full control effect; nearly all actives have a fitted effect of over 60% in size
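AlphaScreen displacement: compounds (up to 110uM) incubated 30 min at room temperature with a preformed 50 nM BAZ2B/50 nM biotinylated H3K14Ac peptide complex in PBS pH 7.4 with Tween-20. Donor and acceptor beads at 10 ug/mL final added, 20 min light-protected before reading.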
HP1b binding inh – blocks HP1-beta chromodomain binding to methylated histone tails; Potency, µM (highest dose often 114 µM), without a hit: at the highest dose activity change, negative = inhibition, actives largely listed as inhibitors; AlphaScreen HP1-beta / biotin-H3K9me3 peptide binding; AID 540317; P83916; actives 0.56% (n = 390,000); also: nearly all actives have a fitted effect of over 70% in size
Target sequence (P83916 whole entry, looked up): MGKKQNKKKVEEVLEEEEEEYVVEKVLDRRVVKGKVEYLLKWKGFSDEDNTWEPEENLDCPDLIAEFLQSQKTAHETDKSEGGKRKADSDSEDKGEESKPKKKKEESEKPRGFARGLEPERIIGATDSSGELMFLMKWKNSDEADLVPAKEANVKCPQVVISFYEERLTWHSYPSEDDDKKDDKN
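AlphaScreen: HP1-beta (50 nM) preformed 30 min with biotin-H3(1-18)K9me3 peptide (50 nM) in PBS pH 7.4, 0.01% Tween-20. Compound added for 30 min at RT, then streptavidin donor/nickel chelate acceptor beads (10 ug/mL) for 30 min.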
ALOX12 inh – blocks human arachidonate 12S-lipoxygenase. P18054. purified 12hLO, xylenol orange hydroperoxide absorbance. Potency, µM (highest dose often 108 µM), for the others: at the top dose activity change, negative = inhibition, actives largely listed as inhibitors. actives 1.1% (n = 580,000). AID 1671190; also: % is scaled to controls: 0 for no effect and ±100 for the full control effect
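Purified human 12hLO (150 nM final) in 25 mM Hepes, 0.01% Triton X-100, pH 7.0 was preincubated 15 min at room temperature with compound. Then 40 uM arachidonic acid was added, 30 min. Hydroperoxide was read by Fe-XO absorbance ratio 573/405 nm.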
JMJD2A Tudor inh – inhibitors of human JMJD2A Tudor domain; actives 4.4% (n = 390,000); AlphaScreen JMJD2A-Tudor / H3K4me3 peptide binding; Potency, µM (highest dose often 114 µM), for the others: at the top dose activity change, negative = inhibition, usual class: inhibitors; also: % is scaled to controls: 0 for no effect and ±100 for the full control effect; nearly all actives have a fitted effect of over 50% in size
G9a inh – blocks human histone lysine methyltransferase G9a; AID 504332; G9a H3K9 monomethylation, AlphaScreen, 2 h; Potency, µM (titrated, usually from 102 µM), inactives show top-dose activity, negative = inhibition, hits mostly inhibitors; actives 8.8% (n = 350,000); also: % is scaled to controls: 0 for no effect and ±100 for the full control effect; nearly all actives have a fitted effect of over 75% in size
Target sequence (Q96KQ7 913-1193 limits assumed): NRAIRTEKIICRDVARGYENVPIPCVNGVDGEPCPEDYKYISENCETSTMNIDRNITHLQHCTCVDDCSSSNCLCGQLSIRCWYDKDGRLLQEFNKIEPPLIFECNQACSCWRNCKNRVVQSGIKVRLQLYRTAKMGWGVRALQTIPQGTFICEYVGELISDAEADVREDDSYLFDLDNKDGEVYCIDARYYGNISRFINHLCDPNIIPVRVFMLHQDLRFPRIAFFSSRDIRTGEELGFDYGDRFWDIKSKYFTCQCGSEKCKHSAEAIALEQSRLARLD
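G9a (20 nM) was preincubated 15 min with compound, then reacted 2 h at room temperature with 500 nM biotin-H3K9 peptide and 20 µM SAM. Monomethyl-H3K9 detected by AlphaScreen using anti-H3K9me1 antibody.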
Active calls of the source: *; ? = inconclusive; nt = not tested or not shown; ! = a repeat was not active; [ ] = another dose, or the depositor's remark. The list is not random: actives were taken first. Their share in the collection is about 8.7%. Calls follow the shape of the dose curve; as a rule, active = well fitted curve in the direction sought with a large enough effect; inconclusive = small, poorly fitted or top-dose-only effect, or another doubt; inactive = no such curve, though single readings can be large; an effect the other way counts as inactive or inconclusive. Potency is read from the fitted curve at half-maximal effect.

SMILES	Sfp PPTase inh	BAZ2B block	HP1b binding inh	ALOX12 inh	JMJD2A Tudor inh	G9a inh
CCCN(CCC)C(=O)c1cc2sc3ccccc3c2s1	nt	nt	nt	5µM*	nt	nt
Cc1ccc(Cl)c2c1NC(=O)C2(O)CC(=O)c1ccccc1O (stereo unspecified)	3%	-13%	19%	-27%	5%	14µM*
COc1ccc(NC(=O)C2(C)CCc3cnc(NCc4ccccc4)nc32)cn1 (stereo unspecified)	nt	nt	nt	2%[176 µM]	nt	nt
O=C(Cc1ccccc1)N1CCC(N2C(=O)C(OCC3CC3)C23CCCCC3)CC1 (stereo unspecified)	nt	nt	nt	73%	nt	nt
Fc1ccc(/C=C2\CCCC3=C2N=C2SC=C(c4ccccc4)N2C3c2ccc(F)cc2)cc1 (stereo unspecified)	nt	nt	nt	22µM*	nt	nt
COc1ccc(/C=C(\C#N)C(=O)N2CCOCC2)cc1	nt	nt	nt	1%	nt	nt
Cc1nnc(SCC(=O)Nc2ccccc2C(=O)NC2CC2)s1	-1%	11%	56%	11%	3%	45µM*
Oc1ccc(N2CCN(c3ncnc4sc(-c5ccccc5)cc34)CC2)cc1	20µM*	40µM*	?	?	16µM*	3.2µM*
Fc1ccc(-c2csc3[n+]2CCS3)cc1	25%	5%	34%	-8%	-17%	-4%[59 µM]
Cc1ccccc1-c1n[nH]c(=S)n1/N=C/C=C/c1ccco1	-21%	45µM*	-11%	?	18µM*	2.2µM*
COc1ccc(C(=O)CN2CCN(CCN3C(=O)c4cccc5cccc(c45)C3=O)CC2)cc1	nt	nt	-9%	?	-18%[11.4 µM]	nt
O=C(COC(=O)c1ccccn1)c1cccc(Br)c1	-5%	18µM*	19%	-16%	13µM*	nt
O=C(CSc1nnc(-c2cc3ccccc3cc2O)n1Cc1ccco1)N1CCc2ccccc2C1	45µM*	-25%	23%	13%	-29%	?
COC(=O)CSC1=C(C#N)C(c2ccc(C(C)C)cc2)CC(=O)N1 (stereo unspecified)	0%	8%	16%	-19%	-32%	?
COc1ccc(OCc2ccc(-c3nc(C#N)c(NCc4cccnc4)o3)o2)cc1	nt	18µM*	-14%	-4%	32µM*	13µM*
Cc1cccc(NCc2nc3ccccc3n2Cc2ccccc2)c1	12%	?	0%	0%	?	?
CC1C/C(=N/NC(=S)Nc2ccc(SC(F)F)cc2)CC(C)(C)C1 (stereo unspecified)	nt	nt	nt	28µM*	nt	nt
COc1ccc(Br)cc1/C=N/O	nt	nt	nt	3%	nt	nt
O=C(NCCCN1CCCC1=O)c1ccc2c(c1)NC(=O)C(N1CCOCC1)S2 (stereo unspecified)	71µM*	-1%	15%	45%	0%	-45%[12.7 µM]
CCN(CC)c1ccc(NC(=S)NC(=O)c2cccs2)cc1	?	10µM*	?	18µM*	18µM*	nt
O=c1c2cc(N3CCOCC3)ccc2[nH]c(=S)n1CCN1CCCC1	-9%	11%	-1%	0%	?	?
CCOC(=O)CCCCC(=O)c1[nH]c(=O)[nH]c1CSc1nnc2c3cc(Br)ccc3n(C)c2n1	?	-67%	nt	nt	nt	28µM*
COc1ccc(C2(c3ccc(OC)cc3)NC(=O)N(CC(=O)Nc3ccc(N4CCOCC4)cc3)C2=O)cc1	nt	?	?	?	?	40µM*
Cc1occc1-c1nnc(SCC(=O)N2CCOCC2)n1Cc1ccco1	89µM*	14%	48%	-2%	-8%	-4%[59 µM]
O=C(c1ccc(N2CCOCC2)c([N+](=O)[O-])c1)N1CCCCC1	13%	-19%	22%	-1%	-8%	8%
SMILES	Sfp PPTase inh	BAZ2B block	HP1b binding inh	ALOX12 inh	JMJD2A Tudor inh	G9a inh
O=C1NCCCCCN(Cc2cn[nH]c2-c2ccccc2)[C@H]2CCC[C@@H]12	nt	nt	nt	197%	nt	nt
O=C(Nc1cc(F)cc(F)c1)N1CCCC1c1nncn1C1CCCC1 (stereo unspecified)	nt	nt	nt	-19%	nt	nt
CCSC(=O)N=Nc1ccc(O)cc1	nt	nt	?	?	56µM*	nt
CCN(CC)CCn1c2ccccc2c2cnc(N)c(C#N)c21	14%	10%	8%	-19%	-21%	35µM*
COCCO[C@H]1C(=O)N(C2CCN(C(=O)c3sc(C)nc3C)CC2)[C@H]1c1ccncc1	nt	nt	nt	83%	nt	nt
COc1ccc(-c2ccc(C3C(C#N)=C(N)Oc4n[nH]c(C)c43)o2)cc1 (stereo unspecified)	-5%	50µM*	-27%	?	?	?
COc1ccc(Cl)cc1NC(=O)NC(C)C	2%	-20%	63%	-3%	3%	?
COC(=O)c1ccc(NC(=O)COc2coc(CN3CCc4ccccc43)cc2=O)cc1	nt	?	25%	-17%	-10%	-5%
CC[n+]1c(C)sc2cc(OC)ccc21	-23%	-18%	28%	?	-10%	25µM*
O=C(O)/C=C/c1ccc(S(=O)(=O)Nc2ccc(OCc3ccccc3)cc2)cc1	-3%	-28%	27%	-24%	-11%	17%[59 µM]
CCC(c1nnnn1C1CCCCC1)N(Cc1ccco1)Cc1cc2ccc(OC)cc2[nH]c1=O (stereo unspecified)	-23%	-30%	-13%	?	-34%	4%[12.7 µM]
CCOC(=O)c1oc2ccc(OC)cc2c1NC(=O)CN1CCN(C)CC1	-2%	-2%	20%	-16%	-1%	-28%
CC(/C=C/C(=O)NO)=C\[C@@H](C)C(=O)c1ccc(N(C)C)cc1	11%	nt	nt	nt	nt	16µM*!
CC(C)Cn1c(=O)c(-[n+]2ccccc2)c([O-])c2ccccc21	-12%	8%	40%	-8%	1%	65%
CNc1cc(-c2ccccc2CN(C)C)ncn1	17%	nt	nt	-3%	nt	-1%[0.501 µM]
O=C1CCC/C1=C/Nc1cccc(F)c1	-8%	-21%	-11%	228%	50µM*	nt
O=C(Nc1ccc(C(=O)O)cc1)/C(=C\c1ccco1)NC(=O)c1ccco1	-6%	18%	3%	-24%	-23%	50µM*
Cc1ccc(C(=O)N/N=C2/CC(=O)CC(C)(C)C2)cc1	nt	nt	nt	-6%	nt	nt
CCONC(=O)CSCc1ccc(C)cc1	nt	nt	nt	19%	nt	nt
c1ccc(Cc2nc3ccccc3[nH]2)cc1	14%	7%	28%	7%	-10%	0%[12.7 µM]
O=C(COC(=O)Cc1ccc(Cl)cc1)NCc1ccco1	nt	nt	?	?	56µM*	nt
NC(=O)c1c(N)sc2c1CCC2	22µM*	-13%	1%	-15%	-18%	nt
